Our source for the activity, negative = inhibition and AC50 values is PubChem BioAssay AID1851 (National Center for Advancing Translational Sciences (NCATS), 2009).

In all, about 16,000 compounds went through this assay and about 5,800 (36%) were called active. Not shown: some 23% with an inconclusive outcome. This is one part of the list. Values without a mark were called inactive. Calls come from the whole dose curve; as a rule, active = well fitted curve in the direction sought with a large enough effect; inconclusive = small, poorly fitted or top-dose-only effect, or effect the other way; inactive = no such curve, though single readings can be large or run the other way.
% is set by controls: 0 for no effect and ±100 for the full control effect.

Chain of Cytochrome P450 2C19 (Homo sapiens) (P33261 whole entry, looked up): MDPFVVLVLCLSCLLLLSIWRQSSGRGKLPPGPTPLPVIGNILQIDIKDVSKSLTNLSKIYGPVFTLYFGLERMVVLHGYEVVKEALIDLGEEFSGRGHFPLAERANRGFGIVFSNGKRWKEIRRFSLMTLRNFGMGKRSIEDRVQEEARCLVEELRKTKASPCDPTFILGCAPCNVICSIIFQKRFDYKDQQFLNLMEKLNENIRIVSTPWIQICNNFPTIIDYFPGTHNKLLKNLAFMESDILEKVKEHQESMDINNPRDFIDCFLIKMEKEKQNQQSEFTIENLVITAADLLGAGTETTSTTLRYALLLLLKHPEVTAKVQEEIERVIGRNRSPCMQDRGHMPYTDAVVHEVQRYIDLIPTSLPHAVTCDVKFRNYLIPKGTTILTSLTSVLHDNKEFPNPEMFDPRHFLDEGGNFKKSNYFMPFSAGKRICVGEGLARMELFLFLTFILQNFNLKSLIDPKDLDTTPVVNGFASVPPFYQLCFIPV

The experiment has as its target Cytochrome P450 2C19 (Homo sapiens) (UniProt P33261). Kind of experiment: Cytochrome panel assay with activity outcomes. To be noted: recombinant CYP, pro-luciferin dealkylation, luminescence, p450-cyp2c19; series mostly up to 57.1 µM.
For `CC(C)(C)N1C(=O)[C@H]2[C@@H]3[C@H](O)[C@H](O)CC(=O)[C@H]3CC[C@H]2C1=O`, the activity, negative = inhibition is -4.03% [at 11.4 µM]. As for `NS(=O)(=O)c1cc(Cl)c(Cl)c(S(N)(=O)=O)c1`, the activity, negative = inhibition was 26.8% [at 25.6 µM]. The same measure, in the same setting: for `O=C(O)C12CC3(C(=O)O)CC(C(=O)O)(CC(C(=O)O)(C1)C3=O)C2=O` the value was -11.5% [at 11.4 µM].

As for `CCc1cc2c(=O)c(-c3nc4ccccc4[nH]3)coc2cc1OC(=O)N1CCOCC1`, the AC50 is 15.8 µM (active). As for `CCOc1ccc(-c2nn(-c3ccccc3)cc2/C=C(\C#N)S(=O)(=O)c2ccccc2)cc1C`, the AC50 result was “inactive”. As to `C=C1C(=O)O[C@@H]2[C@H]3O[C@]3(C)CCC=C(C)CC[C@@H]12`, the AC50 entry is “inactive”. Take `COc1ccc(C(=O)CN(C(=O)c2ccc(Cl)cc2)N2C(=O)c3ccccc3C2=O)cc1`: the AC50 was 4.47 µM (active). For the molecule `O=C(O)CN(CCOCCOCCN(CC(=O)O)CC(=O)O)CC(=O)O`, the AC50 result was “inactive”.

As to `COc1ccc2[nH]cc(CCNc3ncnc4ccc(-c5ccccc5OC)cc34)c2c1`, the AC50 is 2 µM (active).

Regarding `Cc1nn(-c2ccccc2)c(C)c1/C=N/NC(=O)c1cc(-c2ccc(Cl)s2)[nH]n1`, the AC50 was 10 µM (active). Same read-out and setting: for `O=C(CCCn1c(=S)[nH]c2cc3c(cc2c1=O)OCO3)N1CCN(c2ccccc2)CC1` the value was 10 µM (active). Take `CCOC(=O)C1CCCN(S(=O)(=O)c2ccccc2)C1` (stereo not drawn): the AC50 was 4.47 µM (active). For `N#CCCn1c(=O)c(-c2ccc(Cl)cc2)nc2cnc(Oc3cccc(Cl)c3)nc21`, the AC50 result is “inactive”.

In the case of `C[C@@](N)(Cc1ccc(O)cc1)C(=O)O`, the AC50 result was “inactive”.

For the molecule `O=c1c2ccccc2ncn1CCCSc1ccccc1`, the AC50 was 1.41 µM (active). In the case of `O=S(Cc1cc(Oc2ccccc2)nc(-c2ccccc2)n1)c1ccccc1` (stereo not drawn), the AC50 was 2.82 µM (active). In the case of `CC(=O)N1CCC2(CCN(Cc3ccncc3)CC2)CC1`, the AC50 entry was “inactive”. On to `COc1ccc(C(=O)N2CCC3(CC2)CCN(c2ccncc2)CC3)cc1`, for which the AC50 entry was “inactive”.

Turning to `CCCN(CCC)C[C@@H]1CCCCN1CCNC(=O)N1c2ccccc2C(=O)Nc2cccnc21`, the AC50 was 7.94 µM (active). Same read-out and setting: for `CC1=C(C(=O)O)N2C(=O)C(NC(=O)c3ccn(C)n3)C2SC1` (stereo not drawn) the value was 25.1 µM (active). As for `CC(=O)NCCNc1ccnc(-c2ccccc2C(F)(F)F)n1`, the AC50 entry was “inactive”.

With `c1ccc(CN2CC[C@@H](CNc3ncnc4ccccc34)C2)cc1`, the activity, negative = inhibition is -7.26% [at 11.4 µM]. `Cc1cc(CC(=O)O)n(C)c1C(=O)c1ccc(Cl)cc1`: the AC50 result was “inactive”. On to `CCOC(=O)c1cc(C#N)c(Oc2ccccc2OC)nc1-c1ccccc1`, for which the AC50 is 6.31 µM (active). In the case of `COC(=O)[C@H](CCSC)NC(=O)C/C=C\[C@@H](C)CO`, the activity, negative = inhibition is 35.2% [at 11.4 µM]. For `C[C@@]12CC3CC(N)(C1)C[C@@](C)(C3)C2`, the AC50 result was “inactive”. Still for that read-out and setting: for `C[C@@H](CN1CCC(Cc2ccccc2)CC1)[C@H](O)c1ccc(O)cc1` the value was “inactive”; for `COC(=O)c1ccc(CCc2cc(O)ccc2O)cc1`, 3.16 µM (active). As for `CC(=O)OC[C@@H]1O[C@H](CCO/N=C(\C)CCN2CCCc3nc(C)c(C)cc32)C=C[C@@H]1OC(C)=O`, the activity, negative = inhibition is 38.8% [at 11.4 µM]. In the case of `Cc1ccc(Oc2ncc(CN3CCOCC3)s2)cc1`, the AC50 was 1.78 µM (active).

As for `N#Cc1ccccc1-c1cncnc1NCc1cccnc1`, the AC50 entry is “inactive”.

For the molecule `COc1ccc(Cc2c(N)nc(N)nc2N)cc1`, the AC50 result is “inactive”.

Consider `Cc1cccc([C@@H]2CN(C)CCc3c2cc(O)c(O)c3Cl)c1`, for which the AC50 entry was “inactive”. Still for that read-out and setting: for `CCn1c2ccccc2c2cc(/C=N/n3cn[nH]c3=S)ccc21` the value was 3.55 µM (active); for `COn1c(-c2ccccc2)nc2c1CCc1nonc1-2`, 15.8 µM (active).

Take `FC(F)(F)c1cc(CN2CC3(CCNCC3)C2)cc(C(F)(F)F)c1`: the AC50 entry was “inactive”. Regarding `CN1CCN(c2ncc3nc(-c4cn(C)c5ccccc45)c(=O)n(-c4ccccc4)c3n2)CC1`, the AC50 result is “inactive”. As to `CC(C)[C@H]1C(=O)C(C(N)=O)=C(O)[C@]2(O)C(=O)C3=C(O)c4c(O)ccc(N(C)C)c4C[C@H]3C[C@@H]12`, the AC50 result was “inactive”. Turning to `N#C/C(=C\c1ccc(O)c(O)c1)C(=O)NCCCc1ccccc1`, the AC50 is 10 µM (active). `S=c1nc(-c2ccccc2)oc2c1CCCC2`: the AC50 is 15.8 µM (active).

Turning to `COCCN1C(=O)C(=O)/C(=C(/O)c2cccc(OC)c2)C1c1ccco1` (stereo not drawn), the AC50 result was “inactive”.

Regarding `O=C(CCCN1CCC(O)(c2ccc(Br)cc2)CC1)c1ccc(F)cc1`, the AC50 result is “inactive”. `O=C(c1cccc(F)c1)N1CCC2(CCCN(c3ccccc3)C2)CC1`: the AC50 is 5.01 µM (active). Consider `NS(=O)(=O)c1cc(Br)c(N=Nc2ccc(O)c3ncccc23)c(Br)c1`, for which the activity, negative = inhibition was -10.5% [at 11.4 µM]. Consider `O=C(/C=C\C=C/c1ccc2c(c1)OCO2)N1CCCCC1`, for which the activity, negative = inhibition is -43.6% [at 25.6 µM]. Take `COc1ccc(-n2c(=O)c(C)nc3cnc(N4CCNCC4)nc32)cc1`: the AC50 result is “inactive”. Consider `COc1ccc(CC(NC(C)=O)C(=O)NC2CCN(C(=O)Nc3ccc(Cl)cc3)CC2)cc1OC` (stereo not drawn), for which the AC50 result was “inactive”.

For `c1ccc(CNc2ncnc3ccc(-c4ccc5c(c4)OCO5)cc23)cc1`, the AC50 is 3.16 µM (active). As for `Cc1nnc(SCC(=O)N2CC(=O)Nc3ccccc32)n1Cc1ccccc1`, the AC50 result was “inactive”. On the same count and under the same terms, the result for `CCOC(=O)c1sc2nc3c(cc2c1N)COC(C)(CC)C3` (stereo not drawn) reads 25.1 µM (active); that for `CCOC(=O)N1CCN(c2nc(-c3ccco3)cc(C(F)(F)F)n2)CC1`, 4.47 µM (active); that for `O=C(c1ccncc1)N1CCC2(CCN(Cc3ccncc3)CC2)CC1`, “inactive”. On to `NCCNS(=O)(=O)c1cccc2cnccc12`, for which the AC50 entry was “inactive”.

For `C=CCN=C1CC(C)(C)CC(=O)/C1=C(\O)c1ccccc1`, the AC50 was 25.1 µM (active). With `O=C(c1cc(C(F)(F)F)cc(C(F)(F)F)c1)N1CCC2(CC1)CCN(c1ncccn1)CC2`, the AC50 entry is “inactive”. The same measure, in the same setting: the result for `Cc1ccc(-c2noc(-c3cc4ccccc4oc3=O)n2)cc1` reads “inactive”. Turning to `Cc1ccn2c(NC(=O)c3ccccc3)c(-c3cccs3)nc2c1`, the AC50 was 17.8 µM (active). Same read-out and setting: the result for `COc1cccc2c1OC1(C)CC2/C(=C(\C)O)C(=O)N1` (stereo not drawn) reads “inactive”.

The AC50 is the concentration at which the activity in the assay is half-maximal.
